Assay results reported in PubChem BioAssay (Tox21).
Unmarked numbers belong to inactive results. Results filed as inconclusive are left out. A call without a number means that no potency is given here. Calls of active or inactive are those of the source. Unless noted, the call rests on the fitted dose curve; in most records, active means well fitted curve in the direction sought with a large enough effect in the repeat runs; inconclusive means weak or mixed curves; inactive means no such curve, though single readings can be large; an effect the other way counts as inactive or inconclusive.

Legend:
[1] = qHTS assay to identify small molecule antagonists of the estrogen receptor alpha (ER-alpha) signaling pathway using the BG1 cell line in the presence of 0.1 nM 17-beta-estradiol - cell viability counter screen (AID 1259241); further: nearly all actives have a fitted effect of over 40% in size
In short: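 The cell line endogenously expresses full-length ER-alpha and carries four EREs driving luciferase. Cells are cultured 5 days hormone-free, treated 22 hr with compounds and 0.1 nM estradiol, then viability is read by fluorescence.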

[2] = qHTS assay to identify small molecule antagonists of the androgen receptor (AR) signaling pathway using the MDA cell line in the presence of 0.5 nM R1881 - cell viability counter screen (AID 1259242); further: nearly all actives have a fitted effect of over 45% in size
In short: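 Cytotoxicity toward MDA-kb2 cells is measured by CellTiter-Fluor live-cell protease fluorescence after 16 hr compound exposure at 37C in the presence of 0.5 nM R1881 stimulator.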

[3] = molecular target: Estrogen receptor (Homo sapiens) (UniProt P03372); assay: qHTS assay to identify small molecule antagonists of the estrogen receptor alpha (ER-alpha) signaling pathway using the BG1 cell line in the presence of 0.1 nM 17-beta-estradiol (AID 1259244); further: nearly all actives have a fitted effect of over 50% in size; further: potency means the concentration at half of the fitted maximal effect
In short: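 After 5 days in hormone-depleted medium (charcoal-stripped serum, no phenol red), VM7Luc4E2 cells were seeded, incubated 24 h, then co-treated with compound and 0.1 nM (final) estradiol for 22 h before luminescence detection.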

[4] = qHTS assay to identify small molecule HDAC inhibitors (AID 1259364); further: nearly all actives have a fitted effect of over 45% in size; further: potency means the concentration at half of the fitted maximal effect
In short: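 Homogeneous cell-based luminescent assay of endogenous class I/II HDAC activity; HCT-116 cells, 2 h compound exposure, 30 min HDAC-Glo development at RT.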

[5] = qHTS assay to identify small molecule HDAC inhibitors - cell viability counter screen (AID 1259365); further: series mostly up to about 92 µM; nearly all actives have a fitted effect of over 50% in size
In short: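 Viability readout: CellTiter-Glo luminescence. Wild-type HCT-116 cells, 2hr compound treatment following overnight attachment at 37 C.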

[6] = qHTS assay to identify small molecule agonists of the sonic hedgehog signaling (Shh) pathway - cell viability counter screen (AID 1259366); further: nearly all actives have a fitted effect of over 50% in size; further: potency means the concentration at half of the fitted maximal effect
In short: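 Viability measured fluorometrically (CellTiter-Fluor, 1hr, 37C) in 3T3 Gli1-Luc reporter cells after 23hr compound exposure within a 24hr incubation at 37C/5% CO2.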

[7] = qHTS assay to identify small molecule antagonists of the sonic hedgehog signaling (Shh) pathway - cell viability counter screen (AID 1259367); further: nearly all actives have a fitted effect of over 55% in size
In short: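 Using CellTiter-Fluor, viability of Gli1-Luc reporter 3T3 cells is read by fluorescence in the wells used for the Shh luciferase assay. Treatment lasts 23 hr with conditioned medium, then reagent 1 hr at 37C.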

[8] = qHTS assay to identify small molecule agonists of the sonic hedgehog signaling (Shh) pathway (AID 1259368; calls by dose curve;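 further: NIH/3T3-derived 3T3Gli1-Luc cells carrying a stable Gli1-driven firefly luciferase reporter; series mostly up to about 92 µM; nearly all actives have a fitted effect of over 15% in size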)
In short: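 Steps: seed 3T3 Gli1-Luc cells, incubate 4 hr at 37 C, pin-transfer compounds in DMSO alongside a positive control, incubate 24 hr, add luciferase detection reagent, wait 30 min at room temperature, read luminescence.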

[9] = qHTS assay to identify small molecule antagonists of the sonic hedgehog signaling (Shh) pathway (AID 1259369; calls by dose curve; further: nearly all actives have a fitted effect of over 45% in size; further: potency means the concentration at half of the fitted maximal effect)
In short: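 Inhibition of Shh signalling is measured as reduced Gli1-response-element firefly luciferase output in an NIH/3T3-derived stable reporter clone stimulated with conditioned medium for 24hr.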

[10] = qHTS assay to identify small molecule agonists of the androgen receptor (AR) signaling pathway in the presence of an antagonist - cell viability counter screen (AID 1259379);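 further: MDA-kb2 human breast cancer cells carrying an MMTV luciferase reporter; series mostly up to about 92 µM; nearly all actives have a fitted effect of over 25% in size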
In short: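 Fluorescence from CellTiter-Fluor, added after 15 hr and read 1 hr later, gave cell viability. Cells were MDA-kb2 exposed to compounds (15 concentrations) in the presence of 3.0uM nilutamide at 37C, 0% CO2.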

[11] = qHTS assay to identify small molecule antagonists of the estrogen receptor beta (ER-beta) signaling pathway - cell viability counter screen (AID 1259382);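 further: HEK293T cells carrying ER-beta-UAS-bla reporter stimulated with estradiol; series mostly up to about 92 µM; nearly all actives have a fitted effect of over 55% in size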
In short: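 Following a 6 hr plating period, HEK293T cells carrying a UAS-driven beta-lactamase reporter under ER-beta control received compounds and 1nM E2 (final). After 16 hr at 37C and 2 hr substrate loading, CellTiter-Glo luminescence indicated viability.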

[12] = molecular target: Estrogen receptor (Homo sapiens) (UniProt P03372); assay: qHTS assay to identify small molecule agonists of the estrogen receptor alpha (ER-alpha) signaling pathway in the presence of an antagonist (AID 1259383; calls by dose curve; further: nearly all actives have a fitted effect of over 15% in size; further: potency means the concentration at half of the fitted maximal effect; on activation: top concentration of the series differs between compounds)
In short: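 Cells are hormone-deprived for 5 days (charcoal-stripped FBS, no phenol red), plated for 24hr, spiked with 10.0nM ICI-182,780, then dosed at 15 concentrations. After 22hr at 37C, ONE-Glo luminescence reports ERE-luciferase activity.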

[13] = qHTS assay to identify small molecule agonists or antagonists of the thyroid stimulating hormone receptor (TSHR) signaling pathway - wild type cell line counter screen (AID 1259384; calls by dose curve)
In short: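 Counter screen in untransfected Hek293: compounds (15-point titration, triplicate) plus phosphodiesterase inhibitor Ro20-1724 added after 18 h plating; 30 min RT. Intracellular cAMP via competitive d2/cryptate immunoassay, 1 h incubation.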

[14] = molecular target: Thyrotropin receptor (Homo sapiens) (UniProt P16473); assay: qHTS assay to identify small molecule antagonists of the thyroid stimulating hormone receptor (TSHR) signaling pathway (AID 1259385; calls by dose curve; further: nearly all actives have a fitted effect of over 20% in size)
In short: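 Antagonist mode: compound-treated TSHR-expressing HEK293 cells were stimulated with 1.5 ng/mL TSH (final) in presence of Ro20-1724 for 30 min at RT. HTRF cAMP detection after 1 h; each compound tested at 15 concentrations, triplicate.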

[15] = molecular target: Estrogen receptor beta (Homo sapiens) (UniProt Q92731); assay: qHTS assay to identify small molecule antagonists of the estrogen receptor beta (ER-beta) signaling pathway (AID 1259378; active means well fitted inhibition curve with a large enough effect in the signal ratio in the repeat runs, not every such curve was filed as active; the % refers to the signal ratio; further: potency means the concentration at half of the fitted maximal effect)
In short: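 Antagonist mode: compounds added to beta-lactamase reporter HEK293T ER-beta-UAS cells stimulated with E2 (1nM final), 16 hr at 37C. LiveBLAzer B/G FRET substrate, 2 hours room temperature, fluorescence read-out.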

[16] = qHTS assay to identify small molecule agonists of the estrogen receptor beta (ER-beta) signaling pathway - cell viability counter screen (AID 1259380); further: nearly all actives have a fitted effect of over 30% in size; further: potency means the concentration at half of the fitted maximal effect
In short: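 Same-well viability counter screen. Cells: ER-beta-UAS-bla HEK293T, plated 6 hr before compound, in 2% charcoal-stripped FBS. Compound exposure 16 hr, 37C; viability by CellTiter-Glo luminescence after 30 min at room temperature.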

[17] = molecular target: Estrogen receptor beta (Homo sapiens) (UniProt Q92731); assay: qHTS assay to identify small molecule agonists of the estrogen receptor beta (ER-beta) signaling pathway (AID 1259377; active means well fitted activation curve with a large enough effect in the signal ratio in the repeat runs, not every such curve was filed as active; the % refers to the signal ratio)
In short: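 A UAS-controlled beta-lactamase reporter in ER-beta-UAS-bla HEK293T cells reports receptor activation. Compounds act for 16 hr at 37C in 2% charcoal-stripped serum, and a FRET substrate is read by fluorescence after 2 hours.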

[18] = qHTS assay to identify small molecule phospholipidosis (PLD) inducers (AID 1259344; active means well fitted curve in the direction sought with a large enough effect; an effect the other way counts as inactive or inconclusive)
In short: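 Fluorescent phospholipid staining (LipidTOX Red) measured by automated microscopy in fixed HepG2 cells after 24 h treatment; nuclei counterstained with Hoechst 33342; amiodarone as reference inducer.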

[19] = molecular target: Androgen receptor (Homo sapiens) (UniProt P10275); assay: qHTS assay to identify small molecule agonists of the androgen receptor (AR) signaling pathway in the presence of an antagonist (AID 1259381; calls by dose curve; further: nearly all actives have a fitted effect of over 15% in size)
In short: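 Cells are MDA-kb2 (human breast carcinoma, MMTV-luc, AR/GR responsive). Nilutamide is present at 3.0uM final throughout; compounds are added at 15 concentrations and incubated 16hr at 37C before ONE-Glo luminescence detection.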

Sequence of Estrogen receptor beta (Homo sapiens) (Q92731 whole entry, looked up): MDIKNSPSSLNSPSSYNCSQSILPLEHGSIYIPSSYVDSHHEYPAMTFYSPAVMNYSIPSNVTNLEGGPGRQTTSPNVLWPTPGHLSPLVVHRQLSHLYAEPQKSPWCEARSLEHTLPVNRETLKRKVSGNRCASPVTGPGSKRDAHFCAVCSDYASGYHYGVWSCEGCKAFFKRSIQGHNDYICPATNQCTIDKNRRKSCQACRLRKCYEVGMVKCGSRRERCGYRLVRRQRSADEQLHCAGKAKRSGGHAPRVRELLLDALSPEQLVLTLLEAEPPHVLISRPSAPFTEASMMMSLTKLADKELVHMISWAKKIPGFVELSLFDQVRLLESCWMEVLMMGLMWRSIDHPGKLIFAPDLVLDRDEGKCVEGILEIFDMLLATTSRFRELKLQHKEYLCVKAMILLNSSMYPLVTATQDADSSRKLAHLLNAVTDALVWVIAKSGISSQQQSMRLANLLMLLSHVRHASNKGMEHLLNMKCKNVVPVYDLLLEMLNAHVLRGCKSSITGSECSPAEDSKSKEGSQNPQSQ
Sequence of Estrogen receptor (Homo sapiens) (P03372 whole entry, looked up): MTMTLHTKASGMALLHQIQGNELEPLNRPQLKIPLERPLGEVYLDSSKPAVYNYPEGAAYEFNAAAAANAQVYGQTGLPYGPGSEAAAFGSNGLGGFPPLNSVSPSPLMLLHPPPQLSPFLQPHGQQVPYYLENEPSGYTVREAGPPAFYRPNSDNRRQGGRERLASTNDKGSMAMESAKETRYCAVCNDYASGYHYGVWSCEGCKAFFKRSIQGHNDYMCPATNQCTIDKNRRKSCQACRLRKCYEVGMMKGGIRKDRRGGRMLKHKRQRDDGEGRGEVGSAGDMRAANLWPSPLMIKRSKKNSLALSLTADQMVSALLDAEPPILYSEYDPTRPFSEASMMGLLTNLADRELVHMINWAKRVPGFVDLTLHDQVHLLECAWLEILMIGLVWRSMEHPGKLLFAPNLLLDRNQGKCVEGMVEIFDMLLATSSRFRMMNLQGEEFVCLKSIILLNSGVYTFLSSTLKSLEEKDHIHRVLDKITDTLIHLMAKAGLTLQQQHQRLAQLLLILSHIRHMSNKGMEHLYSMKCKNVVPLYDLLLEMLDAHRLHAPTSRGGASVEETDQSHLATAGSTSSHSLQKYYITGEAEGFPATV
Sequence of Thyrotropin receptor (Homo sapiens) (P16473 whole entry, looked up): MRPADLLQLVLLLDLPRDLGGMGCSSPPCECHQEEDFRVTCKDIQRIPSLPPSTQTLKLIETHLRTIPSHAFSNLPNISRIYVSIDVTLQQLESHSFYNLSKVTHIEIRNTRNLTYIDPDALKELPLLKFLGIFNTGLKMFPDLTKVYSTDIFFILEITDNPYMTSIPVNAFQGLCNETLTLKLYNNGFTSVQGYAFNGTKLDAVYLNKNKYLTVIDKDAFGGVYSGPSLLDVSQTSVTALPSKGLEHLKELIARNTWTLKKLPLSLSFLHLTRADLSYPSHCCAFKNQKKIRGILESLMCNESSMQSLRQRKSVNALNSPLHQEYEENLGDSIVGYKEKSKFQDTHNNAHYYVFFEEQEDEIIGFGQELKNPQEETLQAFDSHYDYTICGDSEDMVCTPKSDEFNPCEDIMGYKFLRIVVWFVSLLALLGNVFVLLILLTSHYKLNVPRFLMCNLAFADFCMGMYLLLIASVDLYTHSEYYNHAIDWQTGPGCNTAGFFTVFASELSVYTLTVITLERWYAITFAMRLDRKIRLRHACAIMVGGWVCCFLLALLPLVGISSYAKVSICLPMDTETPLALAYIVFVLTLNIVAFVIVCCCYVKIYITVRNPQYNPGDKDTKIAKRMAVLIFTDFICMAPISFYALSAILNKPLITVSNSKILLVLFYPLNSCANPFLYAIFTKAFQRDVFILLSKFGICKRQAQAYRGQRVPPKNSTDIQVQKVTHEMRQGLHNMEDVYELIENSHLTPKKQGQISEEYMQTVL
Sequence of Androgen receptor (Homo sapiens) (P10275 whole entry, looked up): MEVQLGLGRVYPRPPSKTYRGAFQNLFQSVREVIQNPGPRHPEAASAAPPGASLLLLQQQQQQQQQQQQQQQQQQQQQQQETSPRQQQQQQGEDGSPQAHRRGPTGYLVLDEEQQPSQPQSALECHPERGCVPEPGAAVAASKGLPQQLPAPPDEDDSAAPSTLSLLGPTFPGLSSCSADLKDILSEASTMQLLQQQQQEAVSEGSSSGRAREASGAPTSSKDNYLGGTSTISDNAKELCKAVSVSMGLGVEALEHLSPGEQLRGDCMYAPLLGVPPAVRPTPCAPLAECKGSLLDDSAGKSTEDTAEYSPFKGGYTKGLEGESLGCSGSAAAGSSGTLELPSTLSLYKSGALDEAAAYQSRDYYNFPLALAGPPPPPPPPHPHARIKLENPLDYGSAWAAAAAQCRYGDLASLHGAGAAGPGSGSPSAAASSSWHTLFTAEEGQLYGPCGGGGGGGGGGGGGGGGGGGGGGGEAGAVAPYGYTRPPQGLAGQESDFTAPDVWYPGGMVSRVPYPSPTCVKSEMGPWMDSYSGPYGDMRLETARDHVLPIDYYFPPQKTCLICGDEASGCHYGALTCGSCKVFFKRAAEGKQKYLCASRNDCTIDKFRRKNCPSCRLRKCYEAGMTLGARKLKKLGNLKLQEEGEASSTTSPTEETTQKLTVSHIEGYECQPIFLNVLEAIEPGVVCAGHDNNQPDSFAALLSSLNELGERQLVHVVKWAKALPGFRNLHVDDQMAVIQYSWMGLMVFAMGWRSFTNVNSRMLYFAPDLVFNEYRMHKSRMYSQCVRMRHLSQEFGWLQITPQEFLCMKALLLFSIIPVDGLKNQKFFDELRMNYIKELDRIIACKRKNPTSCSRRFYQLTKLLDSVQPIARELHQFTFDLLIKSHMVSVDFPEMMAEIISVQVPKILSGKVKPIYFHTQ

SMILES	Potency [1]	Potency [2]	Potency [3]	Potency [4]	outcome [5]	Potency [6]	Potency [7]	outcome [8]	Potency [9]	Potency [10]	Potency [11]	Potency [12]	Potency [13]	Potency [14]	Potency [15]	Potency [16]	Potency [17]	Potency [18]	Potency [19]
N#Cc1cc2ccccc2c2ccccc12	inactive	inactive	inactive	inactive	inactive	inactive	inactive	inactive	inactive	inactive	inactive	inactive	inactive	inactive	–	–	–	–	–
OCCC1CCCCN1 (configuration not stated)	inactive	inactive	inactive	inactive	inactive	inactive	inactive	inactive	inactive	–	inactive	inactive	inactive	inactive	inactive	inactive	–	–	–
Oc1ccc(O)c2c(O)cccc12	inactive	inactive	inactive	inactive	inactive	inactive	inactive	inactive	–	–	inactive	inactive	inactive	inactive	inactive	inactive	inactive	–	–
CCCCCOC(=O)c1ccc(O)cc1	inactive	inactive	inactive	24.6 µM (active)	inactive	inactive	–	–	39 µM (active)	inactive	inactive	31 µM (active)	inactive	inactive	24.6 µM (active)	55.1 µM (active)	–	–	–
CC(CN)CCCN (configuration not stated)	inactive	inactive	inactive	inactive	inactive	inactive	inactive	–	–	–	inactive	inactive	–	inactive	inactive	inactive	–	–	–
CCOC(=O)C1=NN(c2ccccc2)C(=O)C1	inactive	inactive	inactive	inactive	inactive	inactive	inactive	inactive	–	inactive	inactive	inactive	inactive	inactive	–	inactive	–	–	–
CC(=O)OCCc1ccccc1	inactive	inactive	inactive	inactive	inactive	inactive	inactive	inactive	inactive	–	inactive	inactive	–	inactive	–	inactive	–	–	–
CC1=CC(=O)/C(=C(/C)O)C(=O)O1	inactive	inactive	inactive	inactive	inactive	inactive	inactive	–	inactive	inactive	inactive	inactive	inactive	inactive	inactive	inactive	inactive	–	–
Oc1ccc2c(c1)OCO2	inactive	inactive	inactive	inactive	inactive	inactive	inactive	inactive	–	inactive	inactive	inactive	inactive	inactive	–	inactive	–	–	–
Cc1ccc2c(ccc3ccccc32)c1	inactive	inactive	inactive	inactive	inactive	inactive	inactive	–	inactive	inactive	inactive	inactive	inactive	–	–	inactive	inactive	–	–
O=C1CCCCCO1	inactive	inactive	inactive	inactive	inactive	inactive	inactive	–	inactive	inactive	inactive	inactive	inactive	inactive	inactive	inactive	inactive	–	–
C[Si](C)O[Si](C)(C)O[Si](C)(C)O[Si](C)C	inactive	inactive	inactive	inactive	inactive	inactive	inactive	–	inactive	inactive	inactive	inactive	inactive	inactive	–	inactive	–	–	–
Cc1occc1S	inactive	inactive	inactive	inactive	inactive	inactive	inactive	inactive	–	inactive	inactive	inactive	inactive	inactive	inactive	–	inactive	–	–
CCCCCCCCN(C)C	inactive	inactive	inactive	inactive	inactive	inactive	inactive	inactive	inactive	inactive	inactive	inactive	inactive	inactive	–	inactive	–	–	–
CCCCCCCCC(CO)CCCCCC (configuration not stated)	inactive	inactive	inactive	inactive	inactive	inactive	inactive	inactive	inactive	–	inactive	inactive	inactive	inactive	inactive	inactive	–	–	–
O=S(=O)(O)c1ccc(O)c2ncccc12	inactive	inactive	inactive	inactive	inactive	inactive	inactive	inactive	–	inactive	inactive	inactive	inactive	inactive	–	inactive	–	–	–
CN(C)CCCNCCCN	inactive	inactive	inactive	inactive	inactive	27.2 µM (active)	inactive	inactive	–	–	inactive	inactive	–	inactive	inactive	–	inactive	–	–
C1=Cc2ccccc2C1	inactive	inactive	inactive	inactive	inactive	inactive	inactive	inactive	inactive	inactive	inactive	inactive	–	–	–	inactive	–	–	–
CCCCOCCOCCOCCOCCO	inactive	inactive	inactive	inactive	inactive	inactive	inactive	inactive	–	inactive	inactive	inactive	inactive	inactive	inactive	–	inactive	–	–
CC(=O)[C@@]1(O)CC[C@H]2[C@@H]3C[C@H](C)C4=CC(=O)CC[C@]4(C)[C@H]3CC[C@@]21C	inactive	inactive	inactive	inactive	inactive	inactive	inactive	inactive	–	inactive	inactive	inactive	inactive	inactive	inactive	inactive	inactive	–	–
Cc1cccc(Oc2ccccc2)c1	inactive	inactive	66.8 µM (active)	inactive	inactive	inactive	inactive	–	inactive	–	–	inactive	inactive	inactive	–	9.44 µM (active)	–	–	–
OCC1CC2CC1C1CCC(CO)C21 (configuration not stated)	inactive	inactive	inactive	inactive	inactive	inactive	inactive	inactive	–	inactive	–	inactive	inactive	inactive	–	–	–	–	–
CCCCCOC(=O)COc1cc(N2C(=O)C3=C(CCCC3)C2=O)c(F)cc1Cl	inactive	inactive	inactive	inactive	inactive	inactive	inactive	–	–	inactive	inactive	inactive	inactive	inactive	inactive	–	–	–	–
O=C(O)C1CCC(C(=O)O)CC1 (configuration not stated)	inactive	inactive	inactive	inactive	inactive	inactive	inactive	–	–	inactive	inactive	inactive	inactive	inactive	inactive	inactive	–	–	–
CCCCOC(=O)/C=C\C(=O)OCCCC	inactive	inactive	inactive	inactive	inactive	inactive	inactive	inactive	–	–	inactive	inactive	inactive	inactive	–	–	inactive	–	–
CCCCC(CC)COCCCN (configuration not stated)	inactive	inactive	inactive	inactive	inactive	inactive	inactive	inactive	–	–	–	inactive	inactive	inactive	–	–	–	–	–
Cl/C(=C\n1cncn1)c1ccc(Cl)cc1Cl	inactive	inactive	–	inactive	inactive	inactive	inactive	inactive	inactive	inactive	inactive	–	–	inactive	–	inactive	–	inactive	–
COc1ccccc1OC(=O)Oc1ccccc1OC	inactive	inactive	–	inactive	inactive	inactive	inactive	inactive	inactive	inactive	–	–	inactive	inactive	inactive	23.7 µM (active)	–	inactive	inactive
O=C(O)Cc1cc(I)c(Oc2ccc(O)c(I)c2)c(I)c1	inactive	inactive	–	inactive	inactive	inactive	inactive	inactive	inactive	inactive	inactive	–	–	inactive	–	–	–	inactive	–
